# Measurements published in PubChem BioAssay (Tox21).
# “And” between values parts separate entries of the source, which are not always exact repeats. Equal entries are not always repeated. Records with an inconclusive call do not appear. Where a call stands in place of a potency, no number is given. The source made the active and inactive calls. The call rests on the fitted dose curve; in most records, active means well fitted inhibition curve with a large enough effect in the repeat runs; inconclusive means weak or mixed curves; inactive means flat fitted curve, though single readings scatter.
# Target: Luciferin 4-monooxygenase (Photinus pyralis) (UniProt P08659)
# Test: qHTS assay to identify small molecule inhibitors of firefly luciferase (AID 1224835); further: nearly all actives have a fitted effect of over 25% in size
# Conditions: purified P. pyralis luciferase, luminescence inhibition; series mostly up to 115 µM
# Excerpt: U.S. Tox21 Program National Center for Advancing Translational Sciences [NCATS] NIH Chemical Genomics Center [NCGC] U.S. Environmental Protection Agency [EPA] National Institutes of Environmental Health Sciences [NIEHS] National Toxicology Program [NTP] U.S. Food and Drug Administration [FDA] Tox21 Assay Overview: Firefly (Photinus pyralis) luciferase is one of the most commonly used transcriptional reporters. Firefly luciferase reporter-gene assays are generally considered one of the most sensitive assay types (Wood, 1995; Wood, 1998). However, it was initially observed, in 1991, by Thompson et al., that compounds that resemble the substrates of firefly luciferase (FLuc) can act as competitive inhibitors of the enzyme, and that these compounds, upon interaction with luciferase in the cell, can actually stabilize the protein and increase its half-life. Previous profiling work by other groups to determine the prevalence of compounds that affect FLuc enzymatic activity (PubChem AID 411) identified that ~3% of the MLSMR library (then at ~72K) inhibited FLuc. […] Thus the Tox21 10K library is profiled for activity against FLuc using a biochemical assay of purified FLuc and KM concentrations of FLuc substrates (D-luciferin and ATP).
# These assay plates were then treated with 23nL of compound or DMSO using a Kalypsys pin tool, which allows for delivery of a 6-point interplate titration of each compound to the assay plate (quantitative HTS.) 1 uL of firefly luciferase mix (containing 50 mM Tris acetate, pH 7.6, 0.04 uM P. pyralis luciferase, 0.01% Tween, 0.05% BSA and dH2O) was then delivered by FRD to each well. Luciferase activity was then measured using a ViewLux CCD imager.
# Sequence of Luciferin 4-monooxygenase (Photinus pyralis) (P08659 whole entry, looked up): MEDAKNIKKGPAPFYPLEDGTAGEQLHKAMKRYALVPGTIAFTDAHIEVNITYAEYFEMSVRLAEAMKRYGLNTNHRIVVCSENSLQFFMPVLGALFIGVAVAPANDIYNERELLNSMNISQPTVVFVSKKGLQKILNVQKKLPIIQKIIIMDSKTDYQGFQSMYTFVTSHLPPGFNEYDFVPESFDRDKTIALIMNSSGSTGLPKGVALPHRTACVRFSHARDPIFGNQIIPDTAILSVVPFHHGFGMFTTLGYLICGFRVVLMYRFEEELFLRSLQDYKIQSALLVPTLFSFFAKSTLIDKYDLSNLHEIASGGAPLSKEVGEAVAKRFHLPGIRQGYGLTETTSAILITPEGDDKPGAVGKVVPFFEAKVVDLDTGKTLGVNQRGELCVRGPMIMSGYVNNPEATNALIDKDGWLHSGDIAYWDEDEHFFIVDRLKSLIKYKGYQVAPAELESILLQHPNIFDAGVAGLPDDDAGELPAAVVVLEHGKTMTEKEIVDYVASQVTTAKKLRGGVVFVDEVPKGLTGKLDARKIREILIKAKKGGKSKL
SMILES,Potency,"activity change, negative = inhibition"
Oc1cc2ccccc2c2ccccc12,79.6 µM (active),
[O-][n+]1ccccc1SSc1cccc[n+]1[O-],0.425 µM (active),
Oc1c(Cl)cc(Cl)c2cccnc12,inactive,
Cc1ccc(O)c2ncccc12,inactive,
CN1CCN(CCC(=O)N2c3ccccc3Sc3ccc(C(F)(F)F)cc32)CC1,inactive,
OC1(c2ccc(Cl)c(C(F)(F)F)c2)CCN(CCCC(c2ccc(F)cc2)c2ccc(F)cc2)CC1,inactive,
COc1cc(-c2nc(NC(=O)c3cc4cc(C)cc(C)c4n3CC(=O)O)sc2CCC2CCCCC2)c(OC)cc1Cl,inactive,
COC(=O)C1=C(C)NC(C)=C(C(=O)OCC(C)C)C1c1ccccc1[N+](=O)[O-] (stereo not given),inactive,
CCCCC(CC)CN=C(N)NC(N)=NCCCCCCN=C(N)NC(N)=NCC(CC)CCCC (stereo not given),inactive,
CC[C@@]1(O)C(=O)OCc2c1cc1n(c2=O)Cc2c-1nc1ccccc1c2/C=N/OC(C)(C)C,inactive,
[Cl][Bi]([Cl])([c]1ccccc1)([c]1ccccc1)[c]1ccccc1,12.6 µM (active),
O=C(OC[C@H]1O[C@@H](OC(=O)c2cc(O)c(O)c(OC(=O)c3cc(O)c(O)c(O)c3)c2)[C@H](OC(=O)c2cc(O)c(O)c(OC(=O)c3cc(O)c(O)c(O)c3)c2)[C@@H](OC(=O)c2cc(O)c(O)c(OC(=O)c3cc(O)c(O)c(O)c3)c2)[C@@H]1OC(=O)c1cc(O)c(O)c(OC(=O)c2cc(O)c(O)c(O)c2)c1)c1cc(O)c(O)c(OC(=O)c2cc(O)c(O)c(O)c2)c1,,-18.6% [at 23.6 µM] (inactive)
NNc1nc(-c2ccc(N)cc2)cs1,35.6 µM (active),
C[C@@H](NCCCc1cccc(C(F)(F)F)c1)c1cccc2ccccc12,inactive,
CC(C)(C)CC(C)(C)c1ccc(OCCOCC[N+](C)(C)Cc2ccccc2)cc1,inactive,
CCCCCCCCS(=O)C(C)Cc1ccc2c(c1)OCO2 (stereo not given),inactive,
NC(=O)NS(=O)(=O)c1ccc(N)cc1,inactive,
CCCCCCCCCCC=O,inactive,
CCN(CCC#N)c1ccc(N=Nc2c(Cl)cc([N+](=O)[O-])cc2Cl)cc1,63.3 µM (active),
CN(C)[C@@H]1C(=O)C(C(N)=O)=C(O)[C@@]2(O)C(=O)C3=C(O)c4c(O)ccc(Cl)c4[C@@H](O)[C@H]3C[C@@H]12,inactive,

SMILES,Potency,"activity change, negative = inhibition"
Nc1nc2ccccc2n1Cc1ccc(F)cc1,inactive,
O=C(Oc1ccccc1)c1ccccc1C(=O)Oc1ccccc1,inactive,
Cc1[nH]cnc1C[C@H]1CCc2c(C)c3ccccc3n2C1=O,inactive,
CCc1cc(SCc2sc(-c3ccc(C(F)(F)F)cc3)nc2CN2CCN(c3ccc(OC)cc3)CC2)ccc1OCC(=O)O,inactive,
CCCC1O[C@@H]2C[C@H]3[C@@H]4CCC5=CC(=O)C=C[C@]5(C)[C@H]4[C@@H](O)C[C@]3(C)[C@]2(C(=O)CO)O1 (stereo not given in full),inactive,
CCCCCCCCCCCCCCCC(=O)OC[C@H](O)[C@H]1OC(=O)C(O)=C1O,63.3 µM (active),
N=C1N=C(N)c2ccccc21,inactive,
C[C@]12CCC(=O)C=C1CC[C@@H]1[C@@H]2[C@@H](O)C[C@@]2(C)[C@H]1CC[C@]2(O)C(=O)COC(=O)CCC(=O)O,inactive,
Nc1ccc(N)c2ccccc12,inactive,
CCCC/C=C/CCCCO,inactive,
CCCCc1oc2ccc(NS(C)(=O)=O)cc2c1C(=O)c1ccc(OCCCN(CCCC)CCCC)cc1,inactive,
c1cc(C(c2ccc(OCC3CO3)cc2)c2ccc(OCC3CO3)cc2)ccc1OCC1CO1 (stereo not given),inactive,
NC(=O)N1C(=O)C(C(=O)c2cc(Cl)cs2)c2cc(F)c(Cl)cc21 (stereo not given),71 µM (active),
O=C(N/N=C/c1ccccc1O)c1ccncc1,27.5 µM (active),
O=C1CCCCCN1SSN1CCCCCC1=O,inactive,
COc1c(C)c2c(c(O)c1C/C=C(\C)CCC(=O)O)C(=O)OC2,inactive,
CCCCCCOC(=O)c1ccc(O)cc1,31.8 µM (active) and 28.3 µM (active),
CCCCCCCC[P+](CCCCCCCC)(CCCCCCCC)CCCCCCCC,62.9 µM (active),
CCCCCOC(=O)CCCC,inactive,
COC(=O)C1=C(C)NC(C)=C(C(=O)OCCc2ccc(N3CCN(C(c4ccccc4)c4ccccc4)CC3)cc2)C1c1cccc([N+](=O)[O-])c1 (stereo not given),inactive,
